Among the data in PubChem BioAssay AID504452 (The Scripps Research Institute Molecular Screening Center, 2011) are activation (% of partial agonist control) and activation (% of full agonist control) values, retold here.

Activity calls are given as the source filed them. Rule as the data show it: active = activation above about 85%; inactive = the rest.

The test deals with Peroxisome proliferator-activated receptor gamma (Homo sapiens) (UniProt P37231). Nature of the test: PPARg partial agonist activation, primary screen, cell-based, luciferase reporter, luminescence (AID 504452).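 Also: Cos-1 cells carrying PPARgamma and a response element luciferase reporter.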 As to conditions: at 5 µM, stronger effect = higher value; activation (% of full agonist control): measured here: relative to full agonist control.
Chain of Peroxisome proliferator-activated receptor gamma (Homo sapiens) (P37231 whole entry, looked up): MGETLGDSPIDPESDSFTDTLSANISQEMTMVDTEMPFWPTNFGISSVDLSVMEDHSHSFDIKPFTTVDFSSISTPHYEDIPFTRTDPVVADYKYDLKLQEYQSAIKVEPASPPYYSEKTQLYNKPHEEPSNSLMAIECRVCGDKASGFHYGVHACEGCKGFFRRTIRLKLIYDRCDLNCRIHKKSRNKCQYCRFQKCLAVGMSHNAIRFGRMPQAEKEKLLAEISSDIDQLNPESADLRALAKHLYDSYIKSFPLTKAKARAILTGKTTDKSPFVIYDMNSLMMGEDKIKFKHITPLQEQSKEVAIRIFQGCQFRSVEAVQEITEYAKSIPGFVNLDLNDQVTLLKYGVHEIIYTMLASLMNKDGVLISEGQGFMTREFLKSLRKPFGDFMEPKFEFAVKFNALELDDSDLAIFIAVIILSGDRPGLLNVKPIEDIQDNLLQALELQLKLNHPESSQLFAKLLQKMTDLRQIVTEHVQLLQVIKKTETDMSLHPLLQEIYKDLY
For the compound `O=C(c1cc2n(n1)C(C(F)(F)F)CC(c1ccco1)N2)N1CCc2ccccc2C1` (stereo unspecified), the activation (% of partial agonist control) is 82.3% (inactive) and the activation (% of full agonist control) is 37.2%.

`COc1cccc(Cn2nc3c4cc(F)ccc4n(Cc4ccc(F)cc4)cc-3c2=O)c1`: the activation (% of full agonist control) worked out at 38.8% and the activation (% of partial agonist control) is 85.9% (active).

Regarding `O=C(Nc1cc(Cl)ccc1O)c1cc2n(n1)C(C(F)(F)F)CC(c1ccc3c(c1)OCO3)N2` (stereo unspecified), the activation (% of partial agonist control) is 77.5% (inactive) and the activation (% of full agonist control) was 35%.

Consider `COc1ccc(C2C(C(=O)N3CCC(C(N)=O)CC3)CC(=O)N2c2ccc(OC)cc2)cc1` (stereo unspecified), for which the activation (% of partial agonist control) was 56.5% (inactive) and the activation (% of full agonist control) came to 25.5%.

With `O=C(c1ccccc1)c1ccc(NCCCn2ccnc2)c([N+](=O)[O-])c1`, the activation (% of full agonist control) amounted to 26.9% and the activation (% of partial agonist control) is 59.6% (inactive).

As for `O=C(Cc1c(C(=O)O)[nH]c2ccccc12)Nc1ccc2c(c1)OCO2`, the activation (% of full agonist control) is 7.95% and the activation (% of partial agonist control) was 17.6% (inactive).

As to `Cc1ccc(-n2ncc3c(=O)[nH]c(SCC(=O)N4CCCc5ccccc54)nc32)cc1`, the activation (% of full agonist control) is 36.4% and the activation (% of partial agonist control) was 80.5% (inactive).

Consider `CC(=O)N1N=C(c2ccccc2)CC1c1cn(Cc2ccccc2)c2ccccc12` (stereo unspecified), for which the activation (% of partial agonist control) was 99% (active) and the activation (% of full agonist control) was found to be 44.7%.

Regarding `O=C(Cc1cccs1)N1CCCC(c2nc3c(nnn3Cc3ccc(F)cc3)c(=O)[nH]2)C1` (stereo unspecified), the activation (% of partial agonist control) is 72.5% (inactive) and the activation (% of full agonist control) worked out at 32.7%.

For the compound `COc1ccc(N2C(=O)C(CN3CCN(C)CC3)C2c2ccccc2)cc1` (stereo unspecified), the activation (% of partial agonist control) is 70.6% (inactive) and the activation (% of full agonist control) turned out to be 31.9%.

In the case of `CCOc1ccc(C2c3[nH]c4ccccc4c3CCN2Cc2cccn2-c2ncccn2)cc1` (stereo unspecified), the activation (% of partial agonist control) is 87.5% (active) and the activation (% of full agonist control) worked out at 39.5%.

`O=C(Cc1ccccc1)n1nc(-c2ccco2)nc1SCc1ccccc1`: the activation (% of partial agonist control) was 81.8% (inactive) and the activation (% of full agonist control) is 37%.

`COc1ccc(CN(C)C(=O)[C@H](Cc2ccccc2)NC(=O)c2ccco2)c(OC)c1`: the activation (% of full agonist control) came to 32.8% and the activation (% of partial agonist control) is 72.7% (inactive).

As for `Cc1ccc(/C(O)=C2/C(=O)C(=O)N(c3ccccn3)C2c2cccc([N+](=O)[O-])c2)cc1` (stereo unspecified), the activation (% of partial agonist control) is 75.6% (inactive) and the activation (% of full agonist control) stood at 34.1%.

`O=C(COc1coc(CN2CCc3ccccc3C2)cc1=O)Nc1cccc(Cl)c1`: the activation (% of full agonist control) worked out at 29.2% and the activation (% of partial agonist control) was 64.6% (inactive).

With `O=C1CC(N2CCN(Cc3ccc4c(c3)OCO4)CC2)C(=O)N1Cc1ccc(N2CCCC2=O)cc1` (stereo unspecified), the activation (% of full agonist control) is 41.4% and the activation (% of partial agonist control) is 91.6% (active).

On to `N=c1c(C(=O)NCCc2ccccc2)cc2c(=O)n3ccccc3nc2n1CC1CCCO1` (stereo unspecified), for which the activation (% of full agonist control) came to 34.6% and the activation (% of partial agonist control) is 76.7% (inactive).

Turning to `CCC(=O)c1ccc(OCC(=O)OC(C)C(=O)Nc2c(C)n(C)n(-c3ccccc3)c2=O)cc1` (stereo unspecified), the activation (% of full agonist control) was found to be 40.4% and the activation (% of partial agonist control) was 89.5% (active).

Take `O=C(Cn1c(=O)c(=O)n(Cc2ccccc2)c2ccc(Cl)cc21)NCC1CCCO1` (stereo unspecified): the activation (% of partial agonist control) was 68.9% (inactive) and the activation (% of full agonist control) came to 31.1%.

Consider `O=C(CCCCCNC(=O)N1CCn2c1nc1ccccc12)N[C@H](Cc1ccccc1)C(=O)O`, for which the activation (% of full agonist control) amounted to 27.3% and the activation (% of partial agonist control) is 60.5% (inactive).

As for `CN1C(=O)COc2ccc(C(=O)c3oc4ccccc4c3-c3cnc4c(c3)COc3ccccc3-4)cc21`, the activation (% of partial agonist control) was 18.3% (inactive) and the activation (% of full agonist control) was 8.28%.

On to `Cc1ccc(CN2C(=O)N/C(=C\c3cccn3-c3cccc(C(=O)O)c3)C2=O)cc1`, for which the activation (% of full agonist control) is 36.9% and the activation (% of partial agonist control) is 81.8% (inactive).

Turning to `O=C1CC(NS(=O)(=O)c2ccc3ccccc3c2)CN1c1ccccc1` (stereo unspecified), the activation (% of full agonist control) came out at 31.7% and the activation (% of partial agonist control) is 70.2% (inactive).

As for `Cc1cc(N2C(=O)C(O)=C(C(=O)c3ccc(C)o3)C2c2cccc(Oc3ccccc3)c2)no1` (stereo unspecified), the activation (% of full agonist control) is 34.1% and the activation (% of partial agonist control) was 75.5% (inactive).

For `COc1ccc2c(c1)c(=O)c(C(=O)c1ccc(F)cc1)cn2CC(=O)Nc1ccc(F)cc1`, the activation (% of full agonist control) worked out at 48.8% and the activation (% of partial agonist control) is 108% (active).

Turning to `CC(Oc1cccc(Cl)c1)C(=O)Nc1ccc(N2CCOCC2)cc1N1CCOCC1` (stereo unspecified), the activation (% of full agonist control) was 33.2% and the activation (% of partial agonist control) was 73.5% (inactive).

As for `O=c1c2cn(Cc3ccc(F)cc3)c3ccc(F)cc3c-2nn1Cc1ccc(F)cc1`, the activation (% of partial agonist control) was 108% (active) and the activation (% of full agonist control) came to 48.9%.

`COc1ccc(NC(=O)C(=O)c2cn(CC(=O)N3CCCC3)c3ccccc23)c(OC)c1`: the activation (% of full agonist control) was found to be 32.9% and the activation (% of partial agonist control) was 72.7% (inactive).

For `COc1cccc(CN2CCN(Cc3ccc4c(NC(C)=O)cccc4n3)CC2CCO)c1` (stereo unspecified), the activation (% of partial agonist control) was 80.7% (inactive) and the activation (% of full agonist control) was 36.5%.

In the case of `CC(OC(=O)CNC(=O)c1ccc(F)cc1)C(=O)Nc1ccc(S(=O)(=O)N2CCOCC2)cc1` (stereo unspecified), the activation (% of partial agonist control) is 77.2% (inactive) and the activation (% of full agonist control) was 34.9%.

In the case of `COc1cc(C2/C(=C(/O)c3ccccc3)C(=O)C(=O)N2c2ccccn2)ccc1O` (stereo unspecified), the activation (% of partial agonist control) was 57.6% (inactive) and the activation (% of full agonist control) turned out to be 26%.

Regarding `O=C(NCCCn1ccnc1)C(=O)NCC(c1ccco1)N1CCN(c2ccccc2)CC1` (stereo unspecified), the activation (% of partial agonist control) is 62.9% (inactive) and the activation (% of full agonist control) is 28.4%.

Take `CSCc1c(C(=O)Nc2ccc(N3CCOCC3)cc2)oc2ccccc12`: the activation (% of partial agonist control) is 74.2% (inactive) and the activation (% of full agonist control) worked out at 33.5%.
